The subject of the experiment is Calcium channel L-type (rat). In words: PubChem AID 1788. The following applies: MDS Pharma lead profiling panel, radioligand binding, benzothiazepine site, at 10 µM, active compounds read high.

For orientation: inhibition means the drop in the measured response relative to a control, in per cent.

The structures appear in SMILES notation. Calls of active or inactive are those of the source. No rule for the calls is given here.

For `CCOC(=O)N1CCC(NCCNC(=O)c2ccccc2C)CC1`, the inhibition is -4% (inactive).

For the origin of these results see PubChem BioAssay AID1788 (Vanderbilt High Throughput Screening Facility, 2009).
